Among the test systems are SR leukemia; RPMI-8226 leukemia; OVCAR-8 ovarian; OVCAR-4 ovarian; SK-OV-3 ovarian; IGROV1 ovarian; OVCAR-3 ovarian; HS 578T breast; NCI/ADR-RES ovarian; T-47D breast; BT-549 breast; MDA-MB-435 melanoma; SW-620 colon; MCF7 breast; HCT-116 colon; HCC-2998 colon; KM12 colon.
What all share (assay): NCI-60 one-dose screen, 48 h (100 = growth as untreated, 0 = no growth, -100 = all killed)
Details in all cases: 10 µM

SMILES strings stand for the structures. The panel holds about 83,000 compounds, 20% with a hit somewhere; the sample as a whole holds those more often.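 Cells were grown in 96-well plates and exposed to the test compound at a single concentration for 48 hours; results are reported as percent growth, with values below 10 considered active.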 A number with no mark means an inactive call. Calls of active or inactive are those of the source.

On to `C#C[C@]1(O)CC[C@H]2[C@@H]3CC[C@H]4CC(F)(F)CC[C@]4(C)[C@H]3CC[C@@]21C`, for which the growth in the assay with SR leukemia is 8.15% (active); in the assay on RPMI-8226 leukemia, 80.1%; in the assay with OVCAR-8 ovarian, 84.6%; in the assay on OVCAR-4 ovarian, 94.2%; in the assay on SK-OV-3 ovarian it was 60.8%; with IGROV1 ovarian, 94.2%. For the same compound, the growth was 93.9% in the assay on OVCAR-3 ovarian; 77.6% in the assay on HS 578T breast; 92.2% in the assay on NCI/ADR-RES ovarian; 64.7% in the assay on T-47D breast; 58.6% with BT-549 breast; 84% in the assay on MDA-MB-435 melanoma. In addition, the growth with SW-620 colon is 87.9%; in the assay on MCF7 breast it was 88.9%; with HCT-116 colon, 76.6%; in the assay on HCC-2998 colon, 112%; in the assay with KM12 colon, 87.2%.
Consider `CCCc1c(C)nc2scc(-c3ccc(Cl)cc3)n2c1=O`, for which the growth in the assay on SR leukemia was 83.1%; in the assay on RPMI-8226 leukemia, 96.4%; in the assay on OVCAR-8 ovarian, 107%; in the assay on OVCAR-4 ovarian it was 97.3%; in the assay with SK-OV-3 ovarian it was 103%; in the assay with IGROV1 ovarian, 107%. Further, the growth in the assay on OVCAR-3 ovarian was 104%; with HS 578T breast, 101%; with NCI/ADR-RES ovarian it was 101%; in the assay with T-47D breast, 86.5%; in the assay on BT-549 breast, 98.3%; with MDA-MB-435 melanoma, 108%. Further, the growth in the assay with SW-620 colon was 109%; with MCF7 breast, 95.2%; in the assay with HCT-116 colon, 99.1%; in the assay on HCC-2998 colon, 106%; with KM12 colon, 98.2%.
Take `CCN1CCOC1C(C)C` (centres undefined): the growth in the assay with SR leukemia is 81.7%; in the assay on RPMI-8226 leukemia, 106%; with OVCAR-8 ovarian, 108%; in the assay on OVCAR-4 ovarian, 113%; with SK-OV-3 ovarian it was 100%; with IGROV1 ovarian, 108%. In addition, the growth was 111% in the assay on OVCAR-3 ovarian; 109% in the assay on HS 578T breast; 102% with NCI/ADR-RES ovarian; 101% with T-47D breast; 108% in the assay on BT-549 breast; 105% with MDA-MB-435 melanoma. In addition, the growth is 101% with MCF7 breast, 102% with HCT-116 colon, 101% in the assay with HCC-2998 colon and 109% in the assay with KM12 colon.
In the case of `COc1cccc(C(=O)N(c2ccc(F)c(F)c2)C(C(=O)NC(C)(C)C)c2cc3c(C)cc(C)cc3nc2Cl)c1` (centres undefined), the growth is 67.6% with SR leukemia; 42.9% in the assay on RPMI-8226 leukemia; 84.1% with OVCAR-8 ovarian; 48.7% in the assay with OVCAR-4 ovarian; 75.5% in the assay with SK-OV-3 ovarian; 77.2% in the assay with IGROV1 ovarian. Further, the growth is 60.3% in the assay on OVCAR-3 ovarian; 79.8% with HS 578T breast; 73.2% with NCI/ADR-RES ovarian; 46.6% in the assay with T-47D breast; 90.7% with BT-549 breast; 63.2% with MDA-MB-435 melanoma. The growth is 78.6% in the assay with SW-620 colon; 45.6% with MCF7 breast; 34.8% in the assay on HCT-116 colon; 88.3% in the assay with HCC-2998 colon; 60.2% in the assay on KM12 colon.
Regarding `COCCOC(=O)NC(=O)Nc1ccc(C(=O)c2ccc(Cl)cc2)cc1`, the growth is 22.2% with SR leukemia; 19.2% in the assay with RPMI-8226 leukemia; 40.4% in the assay on OVCAR-8 ovarian; 56.9% with OVCAR-4 ovarian; 27.2% in the assay with SK-OV-3 ovarian; 51.3% in the assay on IGROV1 ovarian. Moreover, the growth is 6.85% (active) in the assay on OVCAR-3 ovarian; 32% in the assay on HS 578T breast; 18.9% with NCI/ADR-RES ovarian; 16.5% in the assay with T-47D breast; 37.8% in the assay with BT-549 breast; 6.97% (active) in the assay on MDA-MB-435 melanoma. The growth in the assay on SW-620 colon is 30.4%; in the assay on MCF7 breast, 19.5%; in the assay on HCT-116 colon it was 30.5%; in the assay with HCC-2998 colon it was 47.3%; in the assay with KM12 colon, 29%.
With `COc1cc(Cn2c(-c3ccccc3)cc3c2-c2oncc2CC3)cc(OC)c1`, the growth in the assay on SR leukemia was 2.06% (active); with RPMI-8226 leukemia, 34.8%; with OVCAR-8 ovarian, 21.7%; in the assay with OVCAR-4 ovarian, 51.8%; with SK-OV-3 ovarian it was 0.474% (active); in the assay on IGROV1 ovarian it was 7.96% (active). Moreover, the growth was -47.1% (active) with OVCAR-3 ovarian; -6.35% (active) with HS 578T breast; -19.5% (active) with NCI/ADR-RES ovarian; 45.8% in the assay with T-47D breast; 8.36% (active) in the assay on BT-549 breast; -39.5% (active) with MDA-MB-435 melanoma. The growth is 23.8% with SW-620 colon; 14.1% with MCF7 breast; 6.79% (active) in the assay on HCT-116 colon; 17.4% in the assay on HCC-2998 colon; 10.2% in the assay on KM12 colon.
As for `COc1cc(-c2c(C#N)c(N)n3c(nc4ccccc43)c2C#N)cc(Br)c1OC`, the growth with SR leukemia was -1.43% (active); in the assay with RPMI-8226 leukemia, 35.8%; in the assay on OVCAR-8 ovarian, 36.4%; in the assay on OVCAR-4 ovarian, -2.8% (active); with SK-OV-3 ovarian, 49.3%; with OVCAR-3 ovarian it was -36.6% (active). Further, the growth with HS 578T breast is 19.7%; in the assay on NCI/ADR-RES ovarian, 78.1%; in the assay with T-47D breast, 65.8%; in the assay with BT-549 breast, 65.1%; in the assay on MDA-MB-435 melanoma, 62.8%; with SW-620 colon, 41.4%. Besides, the growth in the assay on MCF7 breast was 24.6%; with HCT-116 colon, 18.8%; in the assay with HCC-2998 colon it was 89.5%; in the assay on KM12 colon, 21.1%.
As for `FC(F)(F)c1ccc(-c2cnc(Cl)nc2NCc2cc(C(F)(F)F)cc(C(F)(F)F)c2)cc1`, the growth in the assay on SR leukemia is 26.2%; in the assay on RPMI-8226 leukemia, 0.828% (active); with OVCAR-8 ovarian, 15.6%; in the assay with OVCAR-4 ovarian, 19.5%; in the assay on SK-OV-3 ovarian, 43.4%; in the assay with IGROV1 ovarian, 45.5%. Besides, the growth in the assay with OVCAR-3 ovarian was 3.89% (active); in the assay with HS 578T breast, 26.8%; in the assay on NCI/ADR-RES ovarian it was 12.5%; with T-47D breast, 10.5%; in the assay on BT-549 breast it was 26.2%; in the assay on MDA-MB-435 melanoma, 14.3%. Besides, the growth in the assay on SW-620 colon is 17.5%; with MCF7 breast, 4.38% (active); in the assay with HCT-116 colon it was 4.49% (active); in the assay on KM12 colon, 13.1%.
Regarding `CN(C)c1ccc2cc(-c3cc4c(oc3=O)-c3ccccc3OC4O)c(=O)oc2c1` (centres undefined), the growth with SR leukemia is -12.7% (active); in the assay with RPMI-8226 leukemia, -9.42% (active); in the assay with OVCAR-8 ovarian, 13.6%; with OVCAR-4 ovarian, 26%; in the assay with SK-OV-3 ovarian, 28.8%; in the assay with IGROV1 ovarian it was -28.7% (active). Further, the growth with OVCAR-3 ovarian was -30% (active); in the assay with HS 578T breast it was -7.78% (active); in the assay with NCI/ADR-RES ovarian, 0.415% (active); with T-47D breast, -12.3% (active); with BT-549 breast, -17.4% (active); in the assay with MDA-MB-435 melanoma, -23.8% (active). The growth is 17.1% in the assay with SW-620 colon, 18.7% with MCF7 breast, 12.8% in the assay with HCT-116 colon and -37.7% (active) with KM12 colon.

Source of the values: PubChem BioAssay (NCI).
